Values joined by “and” are separate entries in the source; they are usually repeats but may differ in a detail not shown here. Equal values may be shown once. Inconclusive results are not listed. Entries that show only a call come without a potency. Active and inactive are the calls of the source. Unless noted, calls come from the whole dose curve; as a rule, active = well fitted curve in the direction sought with a large enough effect in the repeat runs; inconclusive = weak or mixed curves; inactive = no such curve, though single readings can be large; an effect the other way counts as inactive or inconclusive.
Tests used:
[1] = qHTS assay to identify small molecule agonists of the vitamin D receptor (VDR) signaling pathway - cell viability counter screen (AID 743224); note: series mostly up to about 63 µM; nearly all actives have a fitted effect of over 50% in size
In short: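 CellTiter-Glo viability readout on VDR-bla cells, measured after 16 h of compound treatment at 37C in the same wells.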

[2] = qHTS assay to identify small molecule agonists of the NFkB signaling pathway - cell viability counter screen (AID 1159515; calls by dose curve; note: series mostly up to about 61 µM; nearly all actives have a fitted effect of over 55% in size)
In short: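 Tox21 library compounds were tested for cytotoxicity against NFkB-bla ME-180 cells during a 5 hr exposure at 37 C. CellTiter-Glo luminescence served as the viability read-out.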

[3] = qHTS assay to identify small molecule agonists of the endoplasmic reticulum stress response signaling pathway (AID 1159516; active = well fitted activation curve with a large enough effect in the signal ratio in the repeat runs, not every such curve was filed as active; the % refers to the signal ratio)
In short: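 Fluorescence at 460 and 530 nm (405 nm excitation) reports beta-lactamase from an ER stress response element in HeLa cells treated 5 hr at 37 C.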

[4] = qHTS assay to identify small molecule agonists of the endoplasmic reticulum stress response signaling pathway - cell viability counter screen (AID 1159517; calls by dose curve; note: series mostly up to about 61 µM; nearly all actives have a fitted effect of over 50% in size)
In short: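 After overnight attachment, ESRE-bla HeLa cells were treated with Tox21 library compounds for 5 hr. CellTiter-Glo luminescence, read 30 min post-addition at room temperature, reported viability.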

[5] = target: Nuclear receptor ROR-gamma (Homo sapiens) (UniProt P51449); experiment: qHTS assay to identify small molecule antagonists of the retinoid-related orphan receptor gamma (ROR-gamma) signaling pathway (AID 1159521;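 note: CHO cells with doxycycline inducible ROR-gamma driving an RORE luciferase reporter; top concentration of the series differs between compounds; nearly all actives have a fitted effect of over 50% in size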)
In short: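 Screening format: cell-based luciferase reporter in CHO cells with doxycycline-inducible RORγ. Compound pre-exposure lasts 2 h, doxycycline is 1 uM final, induction runs 16 h at 37 C, and ONE-Glo luminescence is read.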

[6] = qHTS assay to identify small molecule agonists of the AP-1 signaling pathway - cell viability counter screen (AID 1159525; calls by dose curve; note: nearly all actives have a fitted effect of over 55% in size)
In short: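 Intracellular ATP by Cell Titer Glo luminescence (30 min, RT) in the same ME-180 AP-1-bla wells after the 5 h compound exposure at 37 °C. Normalised to tetra n-octyl ammonium bromide and DMSO controls.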

[7] = qHTS assay to identify small molecule agonists of the AP-1 signaling pathway (AID 1159526; calls by dose curve)
[8] = qHTS assay to identify small molecule agonists of the RXR signaling pathway - cell viability counter screen (AID 1159529);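 note: HEK 293T cells carrying an RXR-alpha UAS beta-lactamase reporter; series mostly up to about 77 µM; nearly all actives have a fitted effect of over 50% in size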
In short: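 Viability read-out for the RXR-alpha agonist qHTS: luminescent CellTiter-Glo signal after 30 min at RT. HEK 293T bla reporter cells, 2% charcoal-stripped FBS, 16 hr compound incubation; tetraoctyl ammonium bromide as cytotoxic control.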

[9] = qHTS assay to identify small molecule antagonists of the retinoid acid receptor (RAR) signaling pathway - cell viability counter screen (AID 1159551); note: nearly all actives have a fitted effect of over 35% in size
In short: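 In this counter screen, the RARE-luciferase line C3RL4 was exposed for 6 h at 37 C and 5% CO2 to compounds with retinol at 1 uM final. Cellular ATP, read by luminescence, served as the viability measure.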

[10] = qHTS assay to identify small molecule antagonists of the estrogen related receptor (ERR) signaling pathway from Tox21 library - cell viability counter screen (AID 1224834); note: nearly all actives have a fitted effect of over 30% in size
In short: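 Counter screen run in ERR cells (2,000 cells/well): cells pre-incubated 6 h, then treated with compounds for 17.5 h at 37 C. Fluorescence was read 30 min after CellTiter-Fluor addition.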

[11] = target: Luciferin 4-monooxygenase (Photinus pyralis) (UniProt P08659); experiment: qHTS assay to identify small molecule inhibitors of firefly luciferase (AID 1224835); note: nearly all actives have a fitted effect of over 25% in size; note: potency is the fitted concentration of half-maximal effect
Chain of Luciferin 4-monooxygenase (Photinus pyralis) (P08659 whole entry, looked up): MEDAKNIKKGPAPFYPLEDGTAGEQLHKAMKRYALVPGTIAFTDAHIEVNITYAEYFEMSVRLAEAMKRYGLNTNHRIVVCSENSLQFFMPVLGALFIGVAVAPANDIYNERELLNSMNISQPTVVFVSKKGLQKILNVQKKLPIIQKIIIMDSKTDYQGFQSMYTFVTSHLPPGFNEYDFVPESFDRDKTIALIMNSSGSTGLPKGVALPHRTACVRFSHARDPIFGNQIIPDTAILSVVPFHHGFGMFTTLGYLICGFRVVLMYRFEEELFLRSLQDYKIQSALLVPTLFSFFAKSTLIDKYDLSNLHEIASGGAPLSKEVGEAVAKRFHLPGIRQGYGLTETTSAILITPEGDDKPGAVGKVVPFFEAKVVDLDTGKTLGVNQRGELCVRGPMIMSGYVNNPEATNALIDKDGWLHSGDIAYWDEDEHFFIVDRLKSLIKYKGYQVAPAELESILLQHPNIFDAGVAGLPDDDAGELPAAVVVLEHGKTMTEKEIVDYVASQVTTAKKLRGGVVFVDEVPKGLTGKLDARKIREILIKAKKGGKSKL
In short: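 Inhibition of purified Photinus luciferase is measured by luminescence. Substrate levels (D-luciferin, ATP) sit at their KM values. Each compound is tested in a concentration series.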

[12] = qHTS assay to identify small molecule agonists of the constitutive androstane receptor (CAR) signaling pathway - cell viability counter screen (AID 1224836); note: series mostly up to about 92 µM; nearly all actives have a fitted effect of over 45% in size
In short: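 Multiplexed viability check: HepG2-CYP2B6-hCAR cells, 15-point compound dosing, 0.75 uM PK11195 final, 23 h at 37 C, CellTiter-Fluor fluorescence.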

[13] = qHTS assay to identify small molecule antagonists of the vitamin D receptor (VDR) signaling pathway - cell viability counter screen (AID 743225); note: nearly all actives have a fitted effect of over 50% in size
In short: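 In this counter screen, VDR-bla HEK 293T cells receive test compound plus 3 nM final calcitriol for 16 h at 37C. Room-temperature steps of 2 h with the beta-lactamase substrate, then 30 min with CellTiter-Glo, precede the luminescence read.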

[14] = qHTS assay to identify small molecule antagonists of the retinoid-related orphan receptor gamma (ROR-gamma) signaling pathway - cell viability counter screen (AID 1159520); note: nearly all actives have a fitted effect of over 50% in size
In short: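 Cytotoxicity was read from cellular ATP (CellTiter-Glo luminescence) after 16 hr at 37 C with 1 uM doxycycline induction. The inducer was added 2 hr after compound transfer to Tet-on ROR gamma CHO cells.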

[15] = qHTS assay to identify small molecule antagonists of the retinoic acid receptor (RAR) signaling pathway (AID 1159552; note: nearly all actives have a fitted effect of over 50% in size)
In short: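 Using a RARE-driven luciferase construct in C3RL4 cells, retinol at 1 uM final provided the agonist stimulus while compounds were co-applied. After 6 hours at 37 C, luminescence was recorded to flag inhibitors of retinol signaling.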

[16] = qHTS assay to identify small molecule agonists of the retinoic acid receptor (RAR) signaling pathway (AID 1159553)
In short: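 In this cell-based screen, 1,000 C3RL4 cells per well were cultured overnight, dosed with test chemicals in DMSO for 6 hr, and assessed for RARE luciferase luminescence.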

Row | SMILES | Potency [1] | outcome [2] | outcome [3] | outcome [4] | Potency [5] | Potency [6] | outcome [7] | Potency [8] | outcome [9] | Potency [10] | Potency [11] | Potency [12] | outcome [13] | Potency [14] | Potency [15] | Potency [16]
1 | COc1ccc(Nc2ccccc2)c(C)c1 | inactive | inactive | inactive | inactive | inactive | inactive | inactive | inactive | inactive | inactive | inactive | inactive | – | – | – | –
2 | CCc1cccc(C)c1N | inactive | inactive | inactive | inactive | inactive | inactive | inactive | inactive | inactive | inactive | inactive | inactive | inactive | inactive | inactive | inactive
3 | Cc1ccc(S(N)(=O)=O)cc1 | inactive | inactive | – | inactive | – | inactive | inactive | inactive | inactive | inactive | inactive | inactive | inactive | inactive | inactive | inactive
4 | C/C=C1/CC2C=CC1C2 (stereo not drawn) | inactive | inactive | – | inactive | – | inactive | inactive | inactive | inactive | inactive | inactive | inactive | inactive | inactive | inactive | inactive
5 | c1c[nH]cn1 | inactive | inactive | inactive | inactive | inactive | inactive | inactive | inactive | inactive | inactive | inactive | inactive | inactive | inactive | inactive | inactive
6 | c1ccc2c(c1)ccc1ccccc12 | inactive | inactive | inactive | inactive | inactive | inactive | inactive | inactive | inactive | inactive | 34.6 µM (active) and 56.4 µM (active) | inactive | inactive | inactive | inactive | inactive

Source: PubChem BioAssay (Tox21)
